From PubChem BioAssay
FMDV_antiviral: Primary qHTS Assay for Foot and Mouth Disease Virus Antivirals against NCGC Sytravon and CBC Compound Libraries: Firefly Luciferase Signal; FMDV antiviral cell assay, firefly luciferase signal; Potency, µM (top dose mostly 57.5 µM), actives largely listed as inhibitors; 0.23% of 120,000 active; AID 1745856, 2022; further: nearly all actives have a fitted effect of over 60% in size
FMDV_RLuc: Primary qHTS Assay for Foot and Mouth Disease Virus Antivirals against NCGC Sytravon and CBC Compound Libraries: Renilla Luciferase Signal; FMDV replicon cells, Renilla luciferase signal; Potency, µM (top dose mostly 57.5 µM), hits mostly inhibitors; 0.32% of 120,000 active; AID 1745857, 2022; further: nearly all actives have a fitted effect of over 55% in size
A number is an active result; – = inactive; ? = inconclusive; [ ] = another dose, or the depositor's remark. An excerpt weighted towards active compounds, which were near 0.4% of everything screened. The call rests on the fitted dose curve.

SMILES FMDV_antiviral FMDV_RLuc
C[N+](C)(C)CCCC#CC#CCCC[N+](C)(C)C – –
O=C(Nc1ccncc1)C1CCN(c2nc3ccccc3o2)CC1 ? 15.8µM
O=C(Cc1ccccc1)NC1CCN(c2ccc(S(=O)(=O)C(F)(F)F)cc2)CC1 3.16µM 3.55µM
CCCNC(=O)CSc1ncc(-c2ccccc2)o1 – –
O=C(CSc1nc(=O)n(Cc2cccnc2)c2c1CCC2)Nc1cccc(Cl)c1 – –
COc1ccc(Cl)cc1NC(=O)CSc1nc2c(c(=O)n1CCc1ccccc1)SCC2 – –
Cc1nn(-c2ccc(C(=O)OCC(=O)NC(=O)NC3CCCCC3)cc2)c(C)c1Cl – –
CCc1ccc(-c2nc3cc(NC(=O)c4ccc(C)c(C)c4)ccc3o2)cc1 – –
Cc1c(O)ccc2c(CN3CCN(c4cccc(C(F)(F)F)c4)CC3)cc(=O)oc12 12.6µM 12.6µM
N#CC1(NC(=O)CSCc2ccc(Cl)cc2)CCCCCC1 – –
O=C(O)c1ccc(C2SCCCS2)cc1 – –[1.06_µM]
C=C(C)COc1ccc2c(=O)c(Oc3ccc(OC)cc3)c(C)oc2c1 – –
CCCCN=C(N)N=C(N)N –[11.5_µM] –
O=C(Oc1ccc(F)cc1)c1ccc(-c2nc3ccccc3s2)s1 10µM –
O=C(COc1cc(O)c2c(=O)cc(-c3ccccc3)oc2c1)NCCCO – –
Cc1ccc2nc(CSc3ccccc3NS(=O)(=O)c3c(C)noc3C)cc(=O)n2c1 – –
COc1ccccc1NC(=O)CSc1nc2ccsc2c(=O)n1C 22.4µM 22.4µM
COc1cccc(C(=O)Nc2cccc3ccc(C)nc23)c1 – –
CCOc1cc(Br)c(/C=C2/NC(=O)NC2=O)cc1OC 2.82µM ?
O=C(CCc1cc(Cl)no1)N(CCS(=O)(=O)N1CCOCC1)Cc1ccncc1 – –
CCOC(=O)CS(=O)(=O)c1nc(-c2ccc(F)cc2)cc(C(F)(F)F)n1 ? 28.2µM
Cc1ccc(C(=O)Nc2nc(-c3nnn(-c4cccc(Cl)c4C)c3C)ns2)cc1C 3.5µM 5µM
Cc1cc(N2CCCC2)nc(Nc2ccc(NS(=O)(=O)c3ccc(Br)cc3)cc2)n1 31.6µM –
CC(=O)c1cn(CCOc2cccc3ccccc23)c2ccccc12 ? 12.6µM
COC(=O)C(Br)(C(=O)OC)C(OC)(C(=O)OC)C(=O)OC – –
SMILES FMDV_antiviral FMDV_RLuc
CCOC(=O)Cc1ccc(NC(=O)n2ncc3cc(Cl)ccc32)cc1 7.9µM –
Cc1nc(N2CCC(C(=O)Nc3cccc(Cl)c3C)CC2)c2c(C)c(C)oc2n1 – –
CCOC(=O)N1CCc2c(sc(NCc3ccc(OC)c(OC)c3OC)c2C(=O)Nc2ccc(OC)cc2OC)C1 – –
O=C(Nc1ccccc1Br)c1cc2ccc(O)cc2oc1=O – –
CCCCCCOc1ccc(C(=O)CCN(C)C)cc1 – –
CC(C)c1ccc(CCNC(=S)Nc2ccc(Cl)cc2Cl)cc1 – –
